The supplement of paper PMC12067093, “Discovery and optimisation of a covalent ligand for TRIM25 and its application to targeted protein ubiquitination” (Chemical Science, 2025)
About 21,000 targets were measured; listed, in parts, are those with the largest changes and a random draw of the rest.

Compound: Cc1cc(ccc1-c1ccccc1)C(=O)N1CCCN(CC1)C(=O)CCl [compound 10]
Experiment: probe-labelled cysteine peptide fold change vs DMSO (competition) (log2 fold change); higher = less target engagement (more negative = stronger competition)
Conditions: THP-1, incubation time: 4 h
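Note: competitive profiling in live THP-1 cells: cysteine peptides tagged with an iodoacetamide desthiobiotin (IA-DTB) probe, intensity after compound treatment relative to DMSO-treated cells.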

UniProt P21281, sequence (P21281 whole entry, looked up): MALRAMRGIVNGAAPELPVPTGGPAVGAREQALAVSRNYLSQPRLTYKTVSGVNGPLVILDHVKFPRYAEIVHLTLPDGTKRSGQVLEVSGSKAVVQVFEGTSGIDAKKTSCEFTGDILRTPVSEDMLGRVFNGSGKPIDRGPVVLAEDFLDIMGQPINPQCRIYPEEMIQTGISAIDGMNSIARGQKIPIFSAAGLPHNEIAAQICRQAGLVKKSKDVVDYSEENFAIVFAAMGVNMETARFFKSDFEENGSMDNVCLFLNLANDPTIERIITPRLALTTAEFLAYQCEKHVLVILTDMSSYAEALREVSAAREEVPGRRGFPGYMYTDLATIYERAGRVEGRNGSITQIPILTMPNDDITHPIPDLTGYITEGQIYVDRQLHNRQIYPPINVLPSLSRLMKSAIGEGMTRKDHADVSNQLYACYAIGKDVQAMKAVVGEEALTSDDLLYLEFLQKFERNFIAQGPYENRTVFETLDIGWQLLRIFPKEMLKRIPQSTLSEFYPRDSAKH
UniProt Q8NHH9, sequence (Q8NHH9 whole entry, looked up): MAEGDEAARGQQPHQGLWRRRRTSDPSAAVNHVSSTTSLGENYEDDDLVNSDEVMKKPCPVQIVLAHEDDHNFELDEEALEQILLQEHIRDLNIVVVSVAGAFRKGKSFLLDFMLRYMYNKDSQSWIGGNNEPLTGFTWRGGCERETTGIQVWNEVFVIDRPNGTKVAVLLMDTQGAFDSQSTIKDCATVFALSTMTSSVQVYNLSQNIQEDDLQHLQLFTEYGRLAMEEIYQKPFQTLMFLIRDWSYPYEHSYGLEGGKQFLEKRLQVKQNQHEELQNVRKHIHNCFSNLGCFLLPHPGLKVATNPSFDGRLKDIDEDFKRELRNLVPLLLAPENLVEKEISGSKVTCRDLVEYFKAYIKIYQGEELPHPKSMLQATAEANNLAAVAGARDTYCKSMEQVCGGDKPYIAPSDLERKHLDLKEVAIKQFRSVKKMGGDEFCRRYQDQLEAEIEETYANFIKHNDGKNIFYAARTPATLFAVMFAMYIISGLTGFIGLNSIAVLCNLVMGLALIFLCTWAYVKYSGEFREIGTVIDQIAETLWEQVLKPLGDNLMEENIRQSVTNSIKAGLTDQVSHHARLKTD
UniProt P54886, sequence (P54886 whole entry, looked up): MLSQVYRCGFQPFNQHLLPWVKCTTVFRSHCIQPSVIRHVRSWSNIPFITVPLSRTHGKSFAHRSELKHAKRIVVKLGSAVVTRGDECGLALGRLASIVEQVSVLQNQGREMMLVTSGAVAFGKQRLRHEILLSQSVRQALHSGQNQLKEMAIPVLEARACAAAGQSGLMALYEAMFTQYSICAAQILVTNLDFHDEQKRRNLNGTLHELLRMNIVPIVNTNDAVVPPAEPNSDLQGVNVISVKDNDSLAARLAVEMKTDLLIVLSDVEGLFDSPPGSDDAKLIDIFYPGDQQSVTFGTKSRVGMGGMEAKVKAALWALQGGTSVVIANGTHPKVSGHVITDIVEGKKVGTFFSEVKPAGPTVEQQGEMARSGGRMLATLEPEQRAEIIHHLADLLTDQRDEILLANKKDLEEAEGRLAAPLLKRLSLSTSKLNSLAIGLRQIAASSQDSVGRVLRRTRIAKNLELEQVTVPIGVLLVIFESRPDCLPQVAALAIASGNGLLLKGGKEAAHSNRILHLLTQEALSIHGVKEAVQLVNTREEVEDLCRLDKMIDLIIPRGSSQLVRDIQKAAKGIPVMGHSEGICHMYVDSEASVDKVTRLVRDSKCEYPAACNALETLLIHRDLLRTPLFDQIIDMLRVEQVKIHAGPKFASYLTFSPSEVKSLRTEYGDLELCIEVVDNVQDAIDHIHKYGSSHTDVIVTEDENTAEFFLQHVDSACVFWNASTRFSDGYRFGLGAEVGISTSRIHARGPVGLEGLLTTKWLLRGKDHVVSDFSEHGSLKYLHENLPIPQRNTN
UniProt O60488, sequence (O60488 whole entry, looked up): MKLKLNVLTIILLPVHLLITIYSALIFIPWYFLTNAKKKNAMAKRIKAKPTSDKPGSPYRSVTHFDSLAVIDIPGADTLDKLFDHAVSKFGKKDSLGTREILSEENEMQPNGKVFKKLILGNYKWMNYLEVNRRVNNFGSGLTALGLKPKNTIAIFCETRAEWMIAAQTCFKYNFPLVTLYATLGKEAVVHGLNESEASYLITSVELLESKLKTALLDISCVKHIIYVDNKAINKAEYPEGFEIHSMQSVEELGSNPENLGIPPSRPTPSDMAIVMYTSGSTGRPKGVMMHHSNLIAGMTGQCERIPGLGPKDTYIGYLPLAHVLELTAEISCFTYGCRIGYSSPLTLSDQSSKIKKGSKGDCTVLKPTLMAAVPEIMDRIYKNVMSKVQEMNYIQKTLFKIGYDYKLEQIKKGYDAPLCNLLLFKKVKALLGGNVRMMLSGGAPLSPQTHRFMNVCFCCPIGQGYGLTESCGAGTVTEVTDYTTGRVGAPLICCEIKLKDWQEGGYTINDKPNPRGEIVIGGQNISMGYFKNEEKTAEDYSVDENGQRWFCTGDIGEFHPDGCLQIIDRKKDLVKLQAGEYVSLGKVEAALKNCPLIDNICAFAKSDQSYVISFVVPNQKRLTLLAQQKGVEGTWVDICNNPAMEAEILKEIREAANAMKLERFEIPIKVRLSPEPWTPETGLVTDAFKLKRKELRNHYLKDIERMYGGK
UniProt P55265, sequence (P55265 whole entry, looked up): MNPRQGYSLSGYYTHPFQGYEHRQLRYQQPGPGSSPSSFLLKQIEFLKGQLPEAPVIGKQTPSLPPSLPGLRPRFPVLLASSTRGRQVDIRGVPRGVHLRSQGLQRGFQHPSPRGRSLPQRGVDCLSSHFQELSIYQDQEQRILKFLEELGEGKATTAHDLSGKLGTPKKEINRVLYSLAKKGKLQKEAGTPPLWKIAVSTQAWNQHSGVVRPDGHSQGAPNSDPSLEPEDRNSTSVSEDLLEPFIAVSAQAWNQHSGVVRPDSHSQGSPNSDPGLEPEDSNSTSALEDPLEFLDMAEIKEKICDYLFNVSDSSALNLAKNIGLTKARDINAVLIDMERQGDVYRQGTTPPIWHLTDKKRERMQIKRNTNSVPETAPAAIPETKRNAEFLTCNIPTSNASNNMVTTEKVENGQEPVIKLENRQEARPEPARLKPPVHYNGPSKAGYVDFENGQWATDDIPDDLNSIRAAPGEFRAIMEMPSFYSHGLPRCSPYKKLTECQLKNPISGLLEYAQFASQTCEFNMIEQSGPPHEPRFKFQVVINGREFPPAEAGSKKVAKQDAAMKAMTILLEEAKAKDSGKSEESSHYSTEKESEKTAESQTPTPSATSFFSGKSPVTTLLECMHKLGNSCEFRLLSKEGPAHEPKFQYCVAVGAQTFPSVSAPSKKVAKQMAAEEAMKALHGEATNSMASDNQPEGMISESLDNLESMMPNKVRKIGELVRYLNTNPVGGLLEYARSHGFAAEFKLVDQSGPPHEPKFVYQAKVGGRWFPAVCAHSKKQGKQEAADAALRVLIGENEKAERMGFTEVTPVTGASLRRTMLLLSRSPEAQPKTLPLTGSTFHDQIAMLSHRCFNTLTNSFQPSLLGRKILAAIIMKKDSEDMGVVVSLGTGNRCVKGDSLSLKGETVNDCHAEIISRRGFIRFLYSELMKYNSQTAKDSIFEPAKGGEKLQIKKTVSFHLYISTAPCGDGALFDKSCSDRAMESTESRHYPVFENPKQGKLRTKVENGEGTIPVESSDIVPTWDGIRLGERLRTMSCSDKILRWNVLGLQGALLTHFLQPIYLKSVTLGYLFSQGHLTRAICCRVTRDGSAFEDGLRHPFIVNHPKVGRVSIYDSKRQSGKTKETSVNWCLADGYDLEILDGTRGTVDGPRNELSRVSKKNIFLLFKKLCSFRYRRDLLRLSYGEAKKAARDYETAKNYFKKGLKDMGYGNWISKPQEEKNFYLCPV
UniProt Q15067, sequence (Q15067 whole entry, looked up): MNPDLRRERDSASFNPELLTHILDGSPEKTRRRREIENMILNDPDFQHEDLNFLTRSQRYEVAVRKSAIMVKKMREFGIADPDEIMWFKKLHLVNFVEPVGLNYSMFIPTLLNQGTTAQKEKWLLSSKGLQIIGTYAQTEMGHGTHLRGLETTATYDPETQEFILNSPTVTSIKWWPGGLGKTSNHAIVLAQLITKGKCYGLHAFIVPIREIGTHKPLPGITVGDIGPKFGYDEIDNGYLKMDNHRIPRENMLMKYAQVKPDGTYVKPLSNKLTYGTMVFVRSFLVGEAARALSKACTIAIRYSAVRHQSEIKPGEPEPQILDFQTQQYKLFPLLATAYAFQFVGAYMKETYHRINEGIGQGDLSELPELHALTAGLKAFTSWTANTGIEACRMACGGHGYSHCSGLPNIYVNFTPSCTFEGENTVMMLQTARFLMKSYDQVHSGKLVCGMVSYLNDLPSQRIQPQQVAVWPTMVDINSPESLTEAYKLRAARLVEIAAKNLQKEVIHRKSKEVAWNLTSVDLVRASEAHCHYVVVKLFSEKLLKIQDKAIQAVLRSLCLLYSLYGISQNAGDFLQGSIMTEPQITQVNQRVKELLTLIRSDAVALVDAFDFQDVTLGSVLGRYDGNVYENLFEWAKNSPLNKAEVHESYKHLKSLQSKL
UniProt Q8NBU5, sequence (Q8NBU5 whole entry, looked up): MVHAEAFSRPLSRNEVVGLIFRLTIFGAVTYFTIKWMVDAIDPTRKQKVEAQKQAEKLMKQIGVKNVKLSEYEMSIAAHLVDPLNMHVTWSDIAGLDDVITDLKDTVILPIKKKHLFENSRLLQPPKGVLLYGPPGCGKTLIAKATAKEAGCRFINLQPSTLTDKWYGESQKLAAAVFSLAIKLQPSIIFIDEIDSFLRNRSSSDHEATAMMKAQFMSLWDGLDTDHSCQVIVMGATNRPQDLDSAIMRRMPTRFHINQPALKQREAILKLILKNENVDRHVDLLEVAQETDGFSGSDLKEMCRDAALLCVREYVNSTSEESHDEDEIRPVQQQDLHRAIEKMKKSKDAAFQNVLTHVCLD

| Target | probe-labelled cysteine peptide fold change (10 µM) | probe-labelled cysteine peptide fold change (50 µM) |
| --- | --- | --- |
| ATL2_Q8NHH9_293_HIHNCFSNLGCFLLPHPGLK (UniProt Q8NHH9) | -0.0463 | -0.137 |
| ALKBH3_Q96Q83_201_CPIIASLSFGATR (UniProt Q96Q83) | 0.189 | -0.104 |
| AIDA_Q96BJ3_69_IATCLELR (UniProt Q96BJ3) | -0.123 | -0.606 |
| AKR1B1_P15121_299_VCALLSCTSHK (UniProt P15121) | -0.208 | -2.38 |
| ADAR_P55265_851_CFNTLTNSFQPSLLGR (UniProt P55265) | -0.0671 | 0.166 |
| ATRX_P46100_1242_IKPVTENLVLSSHTGFCQSSGDEALSK (UniProt P46100) | -0.15 | -0.661 |
| ANXA4_P09525_315_KVLLVLCGGDD (UniProt P09525) | -0.0611 | -0.661 |
| AKR1B1_P15121_45_HIDCAHVYQNENEVGVAIQEK (UniProt P15121) | 0.0652 | -0.0317 |
| ATIC_P31939_575_VVIEACDELGIILAHTNLR (UniProt P31939) | 0.103 | 0.126 |
| ATP6V1A_P38606_138_WDFTPCK (UniProt P38606) | -1.09 | -3.27 |
| ALDH9A1_P49189_45_VIATFTCSGEK (UniProt P49189) | -0.00832 | 0.0216 |
| ARHGAP44_Q17R89_193_ADALREEMEEAANRVEICR (UniProt Q17R89) | -0.0472 | -0.212 |
| AGL_P35573_486_ELICWGDSVK (UniProt P35573) | 0.0938 | 0.033 |
| ANKFY1_Q9P2R3_742_AIDENNEPTACFLIR (UniProt Q9P2R3) | -0.0754 | -0.213 |
| ALDOA_P04075_178_YASICQQNGIVPIVEPEILPDGDHDLKR (UniProt P04075) | 0.281 | -0.12 |
| ATM_Q13315_1396_ATFAYISNCHK (UniProt Q13315) | -1.94 | -2.52 |
| ATP6V0A1_Q93050_58_RCEEMDR (UniProt Q93050) | 0.102 | 0.183 |
| ALDH1B1_P30837_169_TIPMDGQHFCFTR (UniProt P30837) | 0.00215 | -0.131 |
| AKR1B1_P15121_304_VCALLSCTSHK (UniProt P15121) | -0.547 | -2.08 |

| Target | probe-labelled cysteine peptide fold change (10 µM) | probe-labelled cysteine peptide fold change (50 µM) |
| --- | --- | --- |
| ARPC1B_O15143_227_VAWVSHDSTVCLADADKK (UniProt O15143) | 0.103 | -0.0807 |
| ARHGAP45_Q92619_809_LCQAFENGK (UniProt Q92619) | 0.077 | 0.0355 |
| ALDH9A1_P49189_267_SPLIIFSDCDMNNAVK (UniProt P49189) | 0.208 | 0.2 |
| ALKBH5_Q6P6C2_100_LFSQDECAK (UniProt Q6P6C2) | -0.000108 | 0.012 |
| ATP6V1B2_P21281_425_DHADVSNQLYACYAIGK (UniProt P21281) | 0.162 | 0.207 |
| ADAM10_O14672_222_NTCQLYIQTDHLFFK (UniProt O14672) | 0.033 | 0.208 |
| ALDH9A1_P49189_355_VLCGGDIYVPEDPK (UniProt P49189) | -0.105 | 0.0431 |
| ARMC6_Q6NXE6_121_FCDQCK (UniProt Q6NXE6) | -0.142 | -0.663 |
| ATRX_P46100_235_WCAEGGNLICCDFCHNAFCK (UniProt P46100) | 0.0337 | -0.0739 |
| ANKHD1_Q8IWZ3_1716_GGCNITAIQDVTGAHIDVDK (UniProt Q8IWZ3) | 0.183 | 0.0508 |
| ANAPC1_Q9H1A4_1630_LLVPVDVDTNTPCYALLEVTYK (UniProt Q9H1A4) | -0.151 | 0.155 |
| ACOX1_Q15067_392_AFTSWTANTGIEACR (UniProt Q15067) | 0.0592 | 0.0993 |
| ATP5F1A_P25705_244_KLYCIYVAIGQK (UniProt P25705) | -1.08 | 0.236 |
| ATAD1_Q8NBU5_229_AQFMSLWDGLDTDHSCQVIVMGATNRPQDLDSAIMR (UniProt Q8NBU5) | 0.117 | 0.088 |
| ARHGEF7_Q14155_490_TLGNVTYMSQVLIQCAGSEEK (UniProt Q14155) | -0.204 | -1.18 |
| ALDH18A1_P54886_674_SLRTEYGDLELCIEVVDNVQDAIDHIHK (UniProt P54886) | 0.115 | -0.188 |
| ACSL4_O60488_221_TALLDISCVK (UniProt O60488) | 0.177 | 0.0446 |
| ARNT_P27540_269_CGSSSVDPVSVNR (UniProt P27540) | -0.375 | -0.756 |
| ADNP2_Q6IQ32_220_CNANASSQDALMYHILTSDIHR (UniProt Q6IQ32) | 0.0714 | 0.0124 |
